# Assay results published in PubChem BioAssay (NCATS).
# Where “and” joins values, the source holds several entries; their conditions need not be identical. Equal entries are not always repeated. Results filed as inconclusive are left out. Unmarked numbers belong to inactive results. Calls of active or inactive are those of the source. Calls follow the shape of the dose curve; as a rule, active = well fitted curve in the direction sought with a large enough effect; inconclusive = small, poorly fitted or top-dose-only effect, or another doubt; inactive = no such curve, though single readings can be large; an effect the other way counts as inactive or inconclusive.
# What was measured:
# [1] = molecular target: Cellular tumor antigen p53 (Homo sapiens) (UniProt P04637); assay: Primary qHTS for small molecule compounds that upregulate eGFP-tagged delta133p53alpha (in N-terminal) cells. (AID 2060322); conditions: NCI-H358 eGFP-delta133p53alpha fluorescence, 24 h; activation: hits give high values; also: nearly all actives have a fitted effect of over 75% in size; also: potency is read from the fitted curve at half-maximal effect;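 as to activation: cells pre-induced with doxycycline then dosed without doxycycline; 0% = DMSO vehicle and 100% = reference activator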
# Cellular tumor antigen p53 (Homo sapiens), sequence (P04637 whole entry, looked up): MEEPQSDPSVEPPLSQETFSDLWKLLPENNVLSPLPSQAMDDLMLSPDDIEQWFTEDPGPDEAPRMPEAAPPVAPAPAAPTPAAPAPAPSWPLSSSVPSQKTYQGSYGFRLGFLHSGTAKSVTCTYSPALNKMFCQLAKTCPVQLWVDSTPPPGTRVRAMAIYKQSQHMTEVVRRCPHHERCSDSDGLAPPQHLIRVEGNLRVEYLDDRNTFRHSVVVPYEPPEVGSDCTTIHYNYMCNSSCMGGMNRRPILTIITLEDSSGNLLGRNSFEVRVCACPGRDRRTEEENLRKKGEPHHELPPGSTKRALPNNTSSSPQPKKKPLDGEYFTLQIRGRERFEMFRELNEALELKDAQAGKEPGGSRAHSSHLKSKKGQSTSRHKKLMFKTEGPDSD
# How it was run: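 NCI-H358 cells pre-induced 24 h with 10 ng/ml doxycycline for eGFP-delta133p53alpha, plated dox-free and exposed 24 h at 37C to titrated compounds. Fixed, Hoechst-stained; gated GFP peak intensity by laser scanning cytometry, normalized to DMSO (0%) and 57.5 uM 5-azacytidine (100%).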
# [2] = molecular target: Aldehyde dehydrogenase, mitochondrial (Homo sapiens) (UniProt P05091); assay: qHTS for Inhibitors of the Aldehyde Dehydrogenase Family (ALDH2) Primary screen (AID 2061308); conditions: ALDH2 enzyme inhibition qHTS, 1536-well; series mostly up to 56 µM;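 also: plate controls were vehicle for no effect and reference inhibitor for full effect; nearly all actives have a fitted effect of over 55% in size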
# [3] = molecular target: Retinaldehyde dehydrogenase 3 (Homo sapiens) (UniProt P47895); assay: qHTS for Inhibitors of the Aldehyde Dehydrogenase Family (ALDH1A3) Primary screen (AID 2061315); conditions: ALDH inhibition qHTS; series mostly up to 56 µM;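 also: plate controls were DMSO vehicle for no effect and reference inhibitor for full effect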
# [4] = BET inhibitor-based combinations targeting novel dependencies in MECOM-rearranged (r) AML: SET-2 cell line (AID 2202231); conditions: SET-2 AML cells viability, CellTiter-Glo luminescence, 48 h; viability: hits give low values, concentration not given here; also: nearly all actives have a fitted effect of over 35% in size; also: potency is read from the fitted curve at half-maximal effect;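 as to viability: plate controls were DMSO treated cells for no effect and wells without cells for full effect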
# How it was run: (§1)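 A 48 hr incubation preceded viability reading by CellTiter-Glo, with 15 min room-temperature development. Dose series had 11 points; normalization used DMSO and empty wells; AUC was computed and mean-centered per line as Z-AUC.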
# [5] = BET inhibitor-based combinations targeting novel dependencies in MECOM-rearranged (r) AML: OCI-AML3 cell line (AID 2202232); conditions: CellTiter-Glo luminescence, 48 h; Potency: OCI-AML3 viability; series mostly up to 46 µM; also: nearly all actives have a fitted effect of over 35% in size; also: potency is read from the fitted curve at half-maximal effect;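 as to viability (% of control): plate controls were DMSO vehicle wells for no effect and wells without cells for full effect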
# How it was run: as §1
# [6] = BET inhibitor-based combinations targeting novel dependencies in MECOM-rearranged (r) AML: MV-4-11 cell line (AID 2202233); conditions: MV-4-11 AML viability, CellTiter-Glo luminescence, 48 h; series mostly up to 46 µM; also: nearly all actives have a fitted effect of over 45% in size; also: potency is read from the fitted curve at half-maximal effect;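 as to viability, % of control: plate controls were DMSO for no effect and blank wells for full effect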
# How it was run: (§2)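 Each compound is tested in an 11-point concentration series against 500 seeded cells/well for 48 hr. The luminescent viability signal is normalized to DMSO and blank wells, then reduced to AUC and a cell-line-centred Z-AUC.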
# [7] = BET inhibitor-based combinations targeting novel dependencies in MECOM-rearranged (r) AML: HNT-34 cell line (AID 2202234); conditions: HNT-34 AML viability, CellTiter-Glo luminescence, 48 h; series mostly up to 46 µM; also: nearly all actives have a fitted effect of over 35% in size; also: potency is read from the fitted curve at half-maximal effect;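 as to viability (% of control): plate controls were vehicle wells for no effect and cell-free wells for full effect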
# How it was run: as §2
# [8] = BET inhibitor-based combinations targeting novel dependencies in MECOM-rearranged (r) AML: UCSD-AML1 cell line (AID 2202235); conditions: UCSD-AML1 AML cells viability, CellTiter-Glo, 48 h; series mostly up to 46 µM; also: nearly all actives have a fitted effect of over 40% in size; also: potency is read from the fitted curve at half-maximal effect;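 as to viability (% of control): plate controls were DMSO vehicle wells for no effect and blank wells for full effect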
# How it was run: as §2
# [9] = BET inhibitor-based combinations targeting novel dependencies in MECOM-rearranged (r) AML: AML-191 cell line (AID 2202236; also: nearly all actives have a fitted effect of over 35% in size; also: potency is read from the fitted curve at half-maximal effect;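 as to viability (% of control): plate controls were vehicle wells for no effect and wells without cells for full effect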); conditions: AML-191 viability, CellTiter-Glo luminescence, 48 h; series mostly up to 46 µM
# How it was run: as §1
# [10] = BET inhibitor-based combinations targeting novel dependencies in MECOM-rearranged (r) AML: AML-194 cell line (AID 2202237; also: nearly all actives have a fitted effect of over 40% in size; also: potency is read from the fitted curve at half-maximal effect;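 as to viability (% of control): plate controls were vehicle wells for no effect and wells without cells for full effect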); conditions: AML-194 (MECOM-r AML) viability, CellTiter-Glo, 48 h; series mostly up to 46 µM
# How it was run: as §1
SMILES,Potency [1],Potency [2],Potency [3],Potency [4],Potency [5],Potency [6],Potency [7],Potency [8],Potency [9],Potency [10],activation [1],viability [4] [%],viability (% of control) [5],"viability, % of control [6]",viability (% of control) [7],viability (% of control) [10]
C=CC(=O)Nc1cccc(Nc2nc(Nc3ccc(OCCOC)cc3)ncc2F)c1,9.53 µM (active),inactive,inactive,16.6 µM (active),14.8 µM (active),1.48 µM (active),1.86 µM (active),8.33 µM (active),8.33 µM (active),9.34 µM (active),–,–,–,–,–,–
COc1cc2ncnc(Nc3ccc(F)c(Cl)c3)c2cc1NC(=O)/C=C/CN1CCCCC1,9.53 µM (active),inactive,inactive,8.33 µM (active),5.9 µM (active),2.95 µM (active),3.72 µM (active),8.33 µM (active),7.42 µM (active),8.33 µM (active),–,–,–,–,–,–
CC(C)(C)C(=O)CN1C(=O)[C@H](NC(=O)Nc2cccc(C(=O)O)c2)CN(C2CCCCC2)c2ccccc21,–,inactive,inactive,–,inactive,inactive,inactive,inactive,inactive,inactive,-7.67%,110,–,–,–,–
CCN1CCN(Cc2ccc(NC(=O)c3ccc(C)c(NC(=O)c4cncc(-c5cccs5)c4)c3)cc2C(F)(F)F)CC1,26.9 µM (active),inactive,inactive,5.9 µM (active),4.17 µM (active),0.118 µM (active),0.0148 µM (active),1.05 µM (active),–,1.18 µM (active),–,–,–,–,–,–
COc1cc2c(Nc3ccc(Cl)c(Cl)c3F)ncnc2cc1OCC1C[C@@H]2CN(C)C[C@@H]2C1 (stereo partly drawn),13.5 µM (active) and 19.3 µM (active),inactive,inactive,23.5 µM (active) and 20.9 µM (active),18.6 µM (active) and 13.2 µM (active),5.9 µM (active) and 5.25 µM (active),1.05 µM (active) and 1.18 µM (active),9.34 µM (active),14.8 µM (active) and 10.5 µM (active),13.2 µM (active) and 10.5 µM (active),–,–,–,–,–,–
O=C(NCC1CN(c2ccc(N3CCOCC3=O)cc2)C(=O)O1)c1ccc(Cl)s1 (stereo not drawn),–,inactive,inactive,–,inactive,inactive,23.5 µM (active),inactive,–,inactive,-11.9% and 7.67%,94.7,–,–,–,–
O=C(Nc1ccc(S(=O)(=O)N2CCOCC2)cc1)c1cc(Cl)ccc1NS(=O)(=O)c1ccc(Cl)s1,–,inactive,inactive,–,inactive,inactive,–,inactive,–,–,0.837%,98.4,–,–,–,–
COc1c(C)cc(NC(=O)c2nn(Cc3ccc(F)cc3)c3c2CN(C(=O)c2ccc[nH]2)C[C@]3(C)C(N)=O)cc1C,–,inactive,inactive,–,–,–,–,–,–,–,0.333%,118,113% [at 8.46 µM],114% [at 8.46 µM],105% [at 8.46 µM],108% [at 8.46 µM]
Cc1sc2c(c1C)C(c1ccc(Cl)cc1)=N[C@@H](CC(=O)Nc1ccc(OCCOCCOCCOCCNc3cccc4c3C(=O)N(C3CCC(=O)NC3=O)C4=O)cc1)c1nnc(C)n1-2 (stereo partly drawn),–,inactive,inactive,1.05 µM (active),0.0332 µM (active),0.0417 µM (active),0.0148 µM (active),0.0209 µM (active),–,0.0525 µM (active),59%,–,–,–,–,–
COc1cc(OC)c(/C=C/S(=O)(=O)Cc2ccc(OC)c(NCC(=O)O)c2)c(OC)c1,–,inactive,inactive,0.296 µM (active),0.209 µM (active),–,0.166 µM (active),0.263 µM (active),0.235 µM (active),0.263 µM (active),17.9%,–,–,–,–,–
CCCCN(CCCC)C(=O)CN1C[C@H](c2ccc3c(c2)OCO3)[C@@H](C(=O)O)[C@@H]1c1ccc(OC)cc1,–,inactive,inactive,–,inactive,inactive,–,inactive,inactive,inactive,-2.39% and -6.46%,107,–,–,–,–
COc1cccc2c1c(O)c(C(=O)N(C)c1ccc(C(F)(F)F)cc1)c(=O)n2C,–,inactive,inactive,–,inactive,inactive,–,inactive,inactive,inactive,10.1%,40.7,–,–,–,–
CCS(=O)(=O)N1CCC([C@@H](C)n2c(C)c(C(=O)NCc3c(OC)cc(C)[nH]c3=O)c3ccccc32)CC1,–,inactive,inactive,–,5.9 µM (active),–,inactive,inactive,inactive,inactive,7.16%,115,–,–,–,–
